Data reported in paper PMC12136788.
Over roughly 24,000 sequences, “enrichment r” has its median near 0.99; the highest 2% begin near 3.7. For the sample, the highest values were picked, then their nearest neighbours and some sequences at random.

T1: UNK ZnF1-3 (human, UniProt Q9C0B0 31-174)
T1 sequence: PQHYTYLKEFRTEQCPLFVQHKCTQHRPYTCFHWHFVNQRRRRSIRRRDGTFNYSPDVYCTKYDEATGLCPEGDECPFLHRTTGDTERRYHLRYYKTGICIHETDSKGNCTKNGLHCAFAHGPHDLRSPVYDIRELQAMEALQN

B1: chr7:65419240:65419241:+_ENSG00000196715_ENST00000360768|hu_mus|motif|central (ssRNA)
RNA: GGGAGUUCUACAGUCCGACGAUCGCUGGCCAUCAGUCUUCCUUAGGCUGCAGCUGUCGCUUCCAGGCCUCAUUCAAAUAAACGGGUCGUUUGUAAUUGAUGAUGAGGAGGAGGAAGUUCAGCACAUAUGUGGUGACGCAGAUGCAACAGAGGAUUGAGCAUCA
B2: chr11:107358869:107358870:+_ENSMUSG00000020720_ENSMUST00000021063|mus_hu|FALSE|FALSE (ssRNA)
RNA: GGGAGUUCUACAGUCCGACGAUCCUCUGGAAGUUGAUAAUUCCUGCUAAUCUGUCUACUUUAGCAAAGAUGGUCUUGUUAACUACUAGAUUUGAGAGAAAGGCUUCGGACUCAUCAACAGAUAGAUCCAGAAGCUGUGCCAUCCAACAGAGGAUUGAGCAUCA
B3: chr3:55808730:55808731:-_ENSMUSG00000027799_ENSMUST00000029374|mus_mus|FALSE|FALSE (ssRNA)
RNA: GGGAGUUCUACAGUCCGACGAUCUGACGUCGUAUGAAUUCUGAAGUCUUUCUCUUCCAUUAUGCUUGAUGUGCACGUUAACUCUACACUCGCAGUCAUGUGAGCAAGCAACCCAAGAUCAUCACUGACACCAAGAUGUACUUGCAACAGAGGAUUGAGCAUCA
B4: 75313438_75313660_4053_CDS_ENSMUSG00000020850_ENSMUST00000102510|mouse|control|control (ssRNA)
RNA: GGGAGUUCUACAGUCCGACGAUCCUUGGACCACCUGAGGUCAGACUGGGGGAUAAGCACAUGGCCCAUCGAGAGCAUGCCAAGCCCACCCAGCUCCUUAGGGGUGUAGAAUACAACAGGCGGGAACCGGCUAGGCAUCUUGGACAACAGAGGAUUGAGCAUCA
B5: 207631549_207631669_399_CDS_ENSG00000118246_ENST00000403094|human|control|control (ssRNA)
RNA: GGGAGUUCUACAGUCCGACGAUCAAAAAUGAAUGCAUCCUGAAAGAGAUAUCUAAUGAUAUCAGUUGAUUGCAUUCUGUUAUGAAAGUUAUUUAAAAUGUUCCAGUUUGAAUGAACUAUUUUUGGUUUGCAAAGUCCCAAACACAACAGAGGAUUGAGCAUCA
B6: chr19:53454881:53454882:-_ENSMUSG00000025024_ENSMUST00000025997|mus_mus|motif|central (ssRNA)
RNA: GGGAGUUCUACAGUCCGACGAUCGUUUCAUUCUACCAAAGCCAAACAAUGACAACAAUGUAUCUUCCUUACUCAGCAUCGGAGCAAUCAGUUACCUUUAGAAAAAUACAAGGAUAAAAAGGAGAGUGUAAAGUAAAGCCCUGCCAACAGAGGAUUGAGCAUCA
B7: chr4:95690885:95690886:+_ENSMUSG00000028572_ENSMUST00000156910|mus_mus|mus_mus_mus_hu_False|78_98 (ssRNA)
RNA: GGGAGUUCUACAGUCCGACGAUCUUUAGAAAAUGUUAAUGUUAAAUCUAAAAUAUUGUAAUUUUAAUAUUUUAUUUUACCAGAAGUCACAGGCAAGCAGACACUACAAGAAUAUAUGAAAAUGAAACUCAACAAUAUAACUGUCAACAGAGGAUUGAGCAUCA
B8: chr4:125586161:125586162:-_ENSG00000151458_ENST00000504087|hu_mus|FALSE|FALSE (ssRNA)
RNA: GGGAGUUCUACAGUCCGACGAUCCACGACGUCCUAAACAGUUGAUUUACAAAAUUUAAAUAUUUGAAUUUCAAAAAUAGCCAUUUAUUAUUAUUUUUUUAUUUGUGGGACCGUUUCUUAUCUUUGUAAUAGAGAAGUCAUUGUCAACAGAGGAUUGAGCAUCA
B9: chr19:15271055:15271056:-_ENSG00000074181_ENST00000263388|hu_hu|FALSE|FALSE (ssRNA)
RNA: GGGAGUUCUACAGUCCGACGAUCCAUAUAUAUAUUUUGUAAAAAAUAAUAAUAAUAAGUUUGUUUAAAUGAAUUUGUUUCUAUACAAAAUGUAAAAAAAAAAAGAAAAAUAAAAAUAAUAAUAAUUCAUUCAUGUCAGAGUGUCAACAGAGGAUUGAGCAUCA
B10: chr10:123500321:123500322:-_ENSG00000107669_ENST00000369043|hu_hu|motif|central (ssRNA)
RNA: GGGAGUUCUACAGUCCGACGAUCACGUUAAGAAACUACACACAACAAAUAUUUGCAAAAUGAAUGAAAAAUAGGAUAAAGCGGUUUAAAAGUCAACAUAGUAAUAUUUAUCUAAAUAAUUUUAAUCAAAUGUACAACAUAUUUCAACAGAGGAUUGAGCAUCA
B11: chr19:46159329:46159330:+_ENSMUSG00000015176_ENSMUST00000165017|mus_hu|FALSE|FALSE (ssRNA)
RNA: GGGAGUUCUACAGUCCGACGAUCGGUCAAGUUGUCAAAAAAUGUCUUUCAACAGUAGAAAAGUUUGCUUUCAAAUUAAAAAACAAAGCACGUAUUGCAAACAUCGUGUAAUGAUAAAAUUACAGAAAAAAAUAUAUUCAGAAUCAACAGAGGAUUGAGCAUCA
B12: chr6:117881578:117881579:-_ENSG00000047932_ENST00000052569|hu_mus|FALSE|FALSE (ssRNA)
RNA: GGGAGUUCUACAGUCCGACGAUCCUUUAAUGUAGAAUAUGUCAUUUUUAUUUACAGGCUAAUUAAGAAUAUGAAACUCAACUAGAUAUAAUACAAUUAUCAUAAAUCCCCUUAUAUGUAAAUUAAUAUAUUUUUUGUUUUAAACAACAGAGGAUUGAGCAUCA
B13: 186301657_186302230_1024_CDS_ENSG00000090520_ENST00000265028|human|control|control (ssRNA)
RNA: GGGAGUUCUACAGUCCGACGAUCGGAAAUAUGUACCUUGUGACCAUCCAAGUGAGUAAUAUCCAUCUCAAAGCCAACCAGUGACUCAACUAAUGAGAUUGUCACAUUUGUGUACAAAUCAUCUCCUCUCCUUUCAAAUAUUGGCAACAGAGGAUUGAGCAUCA
B14: 12963335_12971236_673_CDS_ENSG00000085415_ENST00000262124|human|control|control (ssRNA)
RNA: GGGAGUUCUACAGUCCGACGAUCAUAUUCAAAAAUCUGAACCUUGGCCAUUGCGUUGGGGCUACUGUCAUCACUUCCUACGGCGAUCAUGGGGGAAUGAGCACGAGAGCUUGAAGGGUUCCAAGAAAUACAACUACAGCUUAGCAACAGAGGAUUGAGCAUCA
B15: chr1:154966221:154966222:+_ENSMUSG00000042751_ENSMUST00000043313|mus_mus|FALSE|FALSE (ssRNA)
RNA: GGGAGUUCUACAGUCCGACGAUCUGCAACUCGAAUGCAGUUUUUAUUGAGUUGACUUCCAUAAAGCAAAUCUCACUCUUAAAUUAGCAGAUAUGAUUUUUUAAAAAAUUAAAAAAAAAAAAGCUUCCUCCUCCCCAUUCCAACCAACAGAGGAUUGAGCAUCA

Biological target: T1, UNK ZnF1-3
Assay: nsRBNS (natural sequence RNA bind-n-seq); RBNS binding buffer (assumed for nsRBNS): 25 mM Tris pH 7.5, 150 mM KCl, 3 mM MgCl2, 0.01% Triton X-100, 500 ug/ml BSA, 20 U/ml SUPERase-In, 4 C; UNK is unkempt and MSI1 is Musashi-1; names of the RNAs are library labels; protein concentration not given here; high values mean tight binding

Q: Which binding signal does the source give for B1 here?
A: 1.01 enrichment R

Q: With B2 as the binder, how does the binding signal read?
A: 3.65 enrichment R

Q: For B3, which binding signal is on record?
A: 0.64 enrichment R

Q: Which binding signal does the source give for B4 here?
A: 0.919 enrichment R

Q: How did the binding signal turn out when B5 was run?
A: 0.397 enrichment R

Q: For B6, which binding signal is on record?
A: 1.52 enrichment R

Q: With B7 as the binder, how does the binding signal read?
A: 3.29 enrichment R

Q: With B8 as the binder, how does the binding signal read?
A: 3.35 enrichment R

Q: For B9, which binding signal is on record?
A: 9.9 enrichment R

Q: Which binding signal does the source give for B10 here?
A: 6.73 enrichment R

Q: B11 was tested. Which binding signal did it give?
A: 6.25 enrichment R

Q: With B12 as the binder, how does the binding signal read?
A: 4.33 enrichment R

Q: Which binding signal does the source give for B13 here?
A: 0.986 enrichment R

Q: For B14, which binding signal is on record?
A: 2.14 enrichment R

Q: With B15 as the binder, how does the binding signal read?
A: 3.32 enrichment R
